# Source: PubChem BioAssay (NCI)
# The panel holds about 79,000 compounds, 15% with a hit somewhere; the sample as a whole holds those more often. Values without a mark were called inactive. Rule as the data show it: active = growth inhibition above about 70%; inactive = the rest.
# Assay: NCI Yeast Anticancer Drug Screen. Data for the mlh1 rad18 strain (AID 175)
# Conditions: S. cerevisiae mlh1 rad18 strain growth inhibition; at 50.0 µM; stronger effect = higher value
# Method in brief: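 Genetically defined yeast (DNA repair-deficient) exposed to compounds; growth inhibition determined relative to vehicle.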
row,SMILES,growth inhibition [%]
1,Cc1cc([N+](=O)[O-])c(C)c(Br)c1C,-0.85
2,CCOC(=O)c1ccc(OC)c2[nH]c3c(c(=O)c12)C(=O)c1[nH]c2c(OC)ccc(C(=O)OCC)c2c(=O)c1C3=O,-25.2
3,O=C1C2=C(Nc3ccccc3N2)OC1c1ccc2c(c1)OCO2 (stereo not drawn),-0.1
4,CC(=O)NNC(=S)N/C=C(\C#N)S(=O)(=O)c1ccc(C)cc1,-37.6
5,CS(=O)(=O)OCC1C2CCC(CC2)C1COS(C)(=O)=O (stereo not drawn),-11.5
6,N#C/C(=C\c1c[nH]c2ccccc12)c1ccc([N+](=O)[O-])cc1,-4.1
7,O=C(CC1C(=O)Nc2ccccc2S1=O)Nc1cccc(Cl)c1 (stereo not drawn),-25.2
8,NC(=O)Nc1nc(-c2ccccc2)no1,-16.1
9,CC(=O)Nc1c(C(N)=O)cnn1-c1ccccc1,36.9
10,CC1=NC=C(O)c2ccccc2O1,21.4
11,O=C(O)c1ccc(SSc2ccc(C(=O)O)cn2)nc1,14.9
12,CC1(C)C2CCC13CS(=O)(=O)N1O[C@]13C(=O)O2 (stereo partly drawn),31.9
13,CC(=O)Oc1ccccc1C1CCCCC1,0.9
14,Nc1nnc(Cc2cccc3ccccc23)o1,1.1
15,Nc1nnnn1CCc1ccccc1,9.75
16,O=C(COc1cc(Cl)ccc1Cl)NCc1ccc(Cl)cc1,14.8
17,CC(NC(=O)N(C)C)NC(=O)N(C)C,-4.95
18,CC(C)Sc1nc2ccc(NC(=O)/C=C/C(=O)O)cc2s1,12.1
19,Cn1c(=O)c2c(nc(Br)n2CC(=O)c2ccc([N+](=O)[O-])cc2)n(C)c1=O,27.4
20,CCCCOC(=O)CNC(=O)c1ccc(C)c(OCc2ccccc2)c1[N+](=O)[O-],-17.6
21,COC(=O)/C=C(\C(=O)OC)c1cc(C)c2cc(C(C)C)ccc(C)c1-2,17.9
22,CCOC(=O)c1cnc(SCc2ccccc2)[nH]c1=O,-13.3
23,CCC(C#N)(c1ccccc1)N(CCc1ccccc1)C(=O)c1ccccc1 (stereo not drawn),-22.1
